# Experimental data reported in PubChem BioAssay (EPA / NIEHS).
# Inconclusive results are not listed. Where a structure was tested more than once in an assay, its records may differ in their call. Calls of active or inactive are those of the source. Rule for the calls: active = hit-call score of the fitted dose curve at least 0.9, where 1 is the maximum; inconclusive = response in the unintended direction; inactive = score below 0.9.
# Molecular target: Bile acid receptor (Homo sapiens) (UniProt Q96RI1)
# Sequence (Q96RI1 whole entry, looked up): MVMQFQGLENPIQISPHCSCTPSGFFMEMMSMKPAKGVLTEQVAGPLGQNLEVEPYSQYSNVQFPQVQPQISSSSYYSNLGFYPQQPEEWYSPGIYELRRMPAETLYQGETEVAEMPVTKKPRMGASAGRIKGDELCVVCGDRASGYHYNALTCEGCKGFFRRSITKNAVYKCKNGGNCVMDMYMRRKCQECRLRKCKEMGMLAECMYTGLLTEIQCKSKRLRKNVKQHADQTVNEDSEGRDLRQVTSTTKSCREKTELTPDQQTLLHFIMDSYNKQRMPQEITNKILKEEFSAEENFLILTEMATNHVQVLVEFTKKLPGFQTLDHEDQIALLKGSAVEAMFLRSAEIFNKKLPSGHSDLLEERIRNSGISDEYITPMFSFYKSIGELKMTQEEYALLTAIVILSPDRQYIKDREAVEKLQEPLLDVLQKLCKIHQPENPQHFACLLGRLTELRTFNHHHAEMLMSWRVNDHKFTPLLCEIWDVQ
# Test: ATG_FXR_TRANS: Attagene TRANS-FACTORIAL HepG2 Assay for Farnesoid X Receptor (FXR) (AID 2282979);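 note: hits raise reporter mRNA above DMSO so AC50 marks FXR activation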
# Details: HepG2 Attagene TRANS FXR-GAL4 reporter transcription
# Experimental: ATG_TRANS is a cell-based, multiplexed-readout assay that uses HepG2, a human liver cell line, with measurements taken at 24 hours after chemical dosing in a 24-well plate.ATG_FXR_TRANS is one of 30 assay component(s) measured or calculated from the ATG_TRANS assay. It is designed to make measurements of mRNA induction, a form of inducible reporter, as detected with fluorescence intensity signals by Reverse transcription polymerase chain reaction (RT-PCR) and Capillary electrophoresis technology.Data from the assay component ATG_FXR_TRANS was analyzed into 1 assay endpoint. This assay endpoint, ATG_FXR_TRANS, was analyzed in the positive analysis fitting direction relative to DMSO as the negative control and baseline of activity. Using a type of inducible reporter, measures of mRNA for gain-of-signal activity can be used to understand the reporter gene at the transcription factor-level as they relate to the gene NR1H4. Furthermore, this assay endpoint can be referred to as a primary readout, because this assay has produced multiple assay endpoints where this one serves a reporter gene function. To generalize the intended target to other relatable targets, this assay endpoint is annotated to the nuclear receptor intended target family, where the subfamily is non-steroidal.
# Human liver HepG2 cells are transiently transfected with multiple reporter transcription units (MRTUs) in 6-well plates using FuGene 6 reagent (Roche; 3 ml FuGene/1 mg DNA). The MRTU constructs are regulated by a cis-regulating element (promoter). […] A major difference between the CIS and TRANS system is that in CIS activities of endogenous TFs are measured, whereas the TRANS assay evaluates changes in activities of exogenous, chimeric NR-Gal4 proteins. […] At the end of 24 hour incubation, total RNA was isolated using TriZol reagent (Invitrogen). The isolated RNA is then reverse-transcribed using oligo(dT) primer and Mo-MLV reverse transcriptase (Invitrogen) with DNAse I (Ambion) treatment for 30 min. The one-tenth of the produced cDNA was amplified by PCR using Taq DNA polymerase (Invitrogen) and two reporter sequence-specific primers. The PCR products were fluorescently labeled by primer extension with 6-arboxyfluorescein (6-FAM) 5'-labeled reporter sequence-specific primer (2 min at 95 C, 20 s at 68 C and 10 min at 72 C) and these products were digested with 5U of HpaI (New England Biolabs) for 2h at 37 C. The fragments were purified using Qiaquick PCR columns (Qiagen), analyzed on an ABI 3130xL genetic analyzer (Applied Biosystems) with peak positions identified by using a set of X-rhodamine (ROX)-labeled MapMarker1000 molecular weight standards (BioVentures). The raw capillary electrophoresis data was processed using Attagraph software (Attagene).
SMILES,outcome,AC50
CC(C)(C)c1csc(-c2cc3cc(OCc4ccccc4CC(=O)O)ccc3o2)n1,inactive,
Cc1c2ccccc2c(C)c2c1ccc1ccccc12,inactive,
CC1(C)NC(=O)N(c2ccc([N+](=O)[O-])c(C(F)(F)F)c2)C1=O,inactive,
CCCCOC(=O)CC(CC(=O)OCCCC)(OC(C)=O)C(=O)OCCCC,inactive,
COc1ccc2cc(S(=O)(=O)N[C@H](CC(=O)N[C@H](Cc3ccc(CN4[C@H](C)CCC[C@@H]4C)cc3)C(=O)N(C)C(C)C)c3ccc4c(c3)OCO4)ccc2c1,inactive,
C[C@]12CC[C@@H]3c4ccc(O)cc4CC[C@H]3[C@@H]1CCC2=O,inactive,
O=C(O)Cn1c(=O)n(Cc2ccc(Br)cc2F)c(=O)c2ccc(Cl)cc21,inactive,
O=C(O)c1ccccc1C(=O)OCc1ccccc1,inactive,
CC/C(=C(/CC)c1ccc(O)cc1)c1ccc(O)cc1,inactive,
CCO[Si](CCCNC(N)=O)(OCC)OCC,inactive,
O=c1[nH]sc2ccccc12,inactive,
CN(C)C(=O)C1(N2CCCCC2)CCN(CC[C@@]2(c3ccc(Cl)c(Cl)c3)CN(C(=O)c3ccccc3)CCO2)CC1,inactive,
CCCCCCCCCCCC[N+](C)(C)C,inactive,
O=C(O)Cc1cc(I)c(Oc2ccc(O)c(I)c2)c(I)c1,inactive,
Cc1cccc2ccccc12,inactive,
CCN(Cc1cccnc1)C(=O)c1cccc(Cl)c1[C@]1(C)C(=O)N(Cc2ccc(OC)cc2OC)c2ccc(Cl)cc21,,2.58 µM (active)
CC[C@H](NC(=O)c1cc(F)ccc1NS(=O)(=O)c1cccc2cccnc12)c1ccccc1,inactive,
Cc1ncc(CO)c(CO)c1O,inactive,
CN1C(=O)N(c2ccccc2Br)Cc2cnc(Nc3ccc4c(c3)OCC(CO)O4)nc21 (stereo not given),inactive,
CCCC(=O)OCCC(C)C,inactive,

SMILES,outcome,AC50
NC(=O)c1nc(-c2cccc(-c3cc(F)ccc3OCC(F)(F)C(F)(F)F)c2)n[nH]1,inactive,
COc1cccc([C@H](O)C2CCN(CCc3ccc(F)cc3)CC2)c1OC,inactive,
CC(C)(c1cc(Br)c(O)c(Br)c1)c1cc(Br)c(O)c(Br)c1,inactive,
O=C(OCCCCCCOC(=O)c1ccccc1)c1ccccc1,inactive,
Cc1cn([C@H]2C[C@H](N=[N+]=[N-])[C@@H](CO)O2)c(=O)[nH]c1=O,inactive,
OC12N=C(c3ccccc3)SC1Cc1cc(Cl)ccc12 (stereo not given),inactive,
O=C1c2ccccc2C(=O)N1CCc1noc(-c2ccc(CN3CCCCCC3)s2)n1,inactive,
Cc1cc(F)ccc1-c1cc(N2CC[C@@H](O)[C@H]2CO)ncc1N(C)C(=O)C(C)(C)c1cc(C(F)(F)F)cc(C(F)(F)F)c1,inactive,
Cc1oc2c(NC(=O)c3c(Cl)cccc3Cl)cccc2c1C(C)(C)O,inactive,
CCCCCCCCOC(=O)c1cc(O)c(O)c(O)c1,,43 µM (active)
CC(=O)N1CCN(c2ccc(OC[C@H]3CO[C@](Cn4ccnc4)(c4ccc(Cl)cc4Cl)O3)cc2)CC1,inactive,
CCCCOC(=O)c1ccc(O)cc1,inactive,66.1 µM (active)
O=CCCCC=O,inactive,
CCCOC(=O)c1cc(O)c(O)c(O)c1,inactive,
Clc1ccccc1C(c1ccccc1)(c1ccccc1)n1ccnc1,inactive,
CCN(Cc1cccc(S(=O)(=O)O)c1)c1ccc(C(=C2C=CC(=[N+](CC)Cc3cccc(S(=O)(=O)O)c3)C=C2)c2ccccc2S(=O)(=O)[O-])cc1,inactive,
CCCCCCCCCCCO,inactive,
O=C(O)c1ccccc1-n1cc(C(=O)O)c(=O)c2cc(Nc3c(F)cc(F)cc3Cl)c(Cl)cc21,inactive,
COCC(C)OCC(C)OCC(C)O (stereo not given),inactive,
